Only some compounds are listed: those with a hit (about 4.1% of all), similar ones and a draw of the others.
BoNT-F LC inh = blocks Botulinum neurotoxin F light chain protease. Multiplex microsphere protease cleavage assay, flow cytometry. inhibition, % at 10 µM. hit rate 0.22% among 360,000. AID 588497; in the data active = inhibition above about 35%, passing the limit was not always enough; inconclusive = no clear call, values can overlap the other calls; note: plate controls were buffer without enzyme for full effect and enzyme alone for no effect
MazEF act = increases E. coli MazEF RNase cleavage of RNA; P0AE70; FAM/BHQ RNA-DNA oligo cleavage fluorescence, 5 h; hit rate 0.32% among 350,000; AID 504720; activation, % at 20 µM; in the data active = activation above about 50%
Target sequence (P0AE70 whole entry, looked up): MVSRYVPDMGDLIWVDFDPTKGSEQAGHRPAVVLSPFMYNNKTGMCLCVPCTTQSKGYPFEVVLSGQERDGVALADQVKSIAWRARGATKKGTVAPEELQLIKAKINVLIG
DUSP3 inh = blocks human VHR1 dual specificity phosphatase; P51452; recombinant VHR phosphatase, pNPP absorbance; inhibition, % at 13.3 µM; hit rate 0.52% among 290,000; in the data active = inhibition above about 50%
Target sequence (P51452 whole entry, looked up): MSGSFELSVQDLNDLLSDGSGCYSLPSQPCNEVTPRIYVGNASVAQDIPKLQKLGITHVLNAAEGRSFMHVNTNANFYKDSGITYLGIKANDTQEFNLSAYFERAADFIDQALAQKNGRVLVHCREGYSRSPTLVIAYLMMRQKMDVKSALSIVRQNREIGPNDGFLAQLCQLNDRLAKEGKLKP
BoNT-A LC inh2 = blocks Botulinum neurotoxin A light chain protease | multiplex microsphere protease substrate cleavage, flow cytometry | hit rate 0.17% among 360,000 | AID 588499 | inhibition, % at 10 µM; note: plate controls were buffer without enzyme for full effect and enzyme alone for no effect
Anthrax LF inh2 = inhibitors of Bacillus anthracis lethal factor protease; P15917; multiplex microsphere protease cleavage assay, LF; inhibition, % at 10 µM; hit rate 0.12% among 360,000; note: plate controls were buffer without enzyme for full effect and enzyme alone for no effect
Bead autofluor = counter-screen for toxin protease inhibitors: compound fluorescence; compound autofluorescence counterscreen, microsphere flow cytometry; active compounds read high; fluorescence intensity (test concentration not listed); hit rate 3.1% among 360,000; in the data active = fluorescence intensity above about 16000; inconclusive = no clear call, values can overlap the other calls
* marks the source's active call; other numbers are inactive results; u = inconclusive; x = no result given. Cut-off read from the data, not from the text of the source, unless noted: active = inhibition above about 30%; inconclusive = no clear call, values can overlap the other calls; inactive = below that.

SMILES | BoNT-F LC inh | MazEF act | DUSP3 inh | BoNT-A LC inh2 | Anthrax LF inh2 | Bead autofluor
COc1cc2c(cc1OC)CN(C(=O)Nc1ccccc1)CC2 | -10 | 0 | -10 | 1 | -1 | 3910
COCCn1c(-c2ccc(-c3ccc([N+](=O)[O-])cc3Br)o2)nc2c1c(=O)[nH]c(=O)n2CC(C)C | 9 | 98* | 3 | 24 | 11 | 4801
O=C(c1cccs1)n1cc(C(=S)N2CCOCC2)c2ccccc21 | 1 | -4 | -17 | 0 | -1 | 20879*
CC(C)C(C(=O)Nc1ccc2c(c1)OCO2)N1C(=O)c2ccccc2C1=O (configuration not stated) | 0 | -4 | -1 | u | -2 | 20817*
COc1ccc(/C=C\C(=O)NCc2ccc3c(c2)cc(C)n3C)cc1OC | -98 | -5 | -7 | 62* | -63 | 2367
N#Cc1nc(-c2ccco2)oc1NCCCN1CCOCC1 | 0 | 0 | 11 | 0 | -9 | 22603*
COc1ccc(NC(=O)C(C)N2c3cccc4cccc(c34)S2(=O)=O)cc1OC (configuration not stated) | 8 | 8 | 9 | 2 | 0 | 10491
CCOC(=O)c1c(-c2cccs2)csc1NC(=O)COC(=O)c1c(C)noc1C | -3 | -3 | 18 | 0 | -4 | 16276*
COc1ccc2nc(C)cc(Nc3ccc(N4CCN(C)CC4)cc3)c2c1 | 18 | 14 | 10 | 0 | 1 | 3277
COc1ccc(NC(=O)c2oc3cc(C)c(C)cc3c2C)c(OC)c1 | -79 | 6 | -8 | -5 | 2 | 4751
COCCNC(=O)C1CCCN(C(=O)c2ccc(C(F)(F)F)nc2C)CC1 (configuration not stated) | 4 | x | x | 0 | -8 | 3927
Cc1ccc(C)c(NC(=O)CCOc2ccccc2)c1 | -20 | 7 | 14 | 0 | 7 | 3992
COc1ccccc1NS(=O)(=O)c1cc([N+](=O)[O-])ccc1N/N=C/c1c(C)[nH]c2ccccc12 | -62 | -6 | 19 | 5 | -28 | 16725*
CCCn1c(SCc2nc(-c3cccs3)no2)nnc1-c1ccncc1 | -5 | 1 | 13 | -3 | 0 | 21415*
O=C(Nc1ccc2c(c1)OCCO2)C1CCN(c2nnnn2-c2ccccc2)CC1 | 3 | -3 | -9 | 1 | 1 | 16234*
CCOc1ccc(S(=O)(=O)n2ccnc2C)cc1 | x | x | -12 | x | x | x
c1ccc(Nc2ccccc2Nc2ccccn2)nc1 | -3 | 1 | 22 | -1 | 1 | 20926*
COc1ccc(-c2nnc3ccc(SCC(=O)NCC4CCCO4)nn23)cc1 (configuration not stated) | -11 | 0 | -9 | -6 | -2 | 25334*
CCOC(=O)N1CCN(C(=O)CN(c2cccc(OC)c2)S(C)(=O)=O)CC1 | 4 | -6 | 16 | u | 4 | 19270*
CCOC(=O)C1(CCOc2ccccc2)CCN(Cc2ccc(O)c(OC)c2)CC1 | 19 | 5 | -8 | -1 | -6 | 4934
N#C/C(=C(/O)c1ccco1)c1nc2ccccc2s1 | u | -9 | -26 | -1 | -17 | 3187
COc1cccc(-c2cc(CNC(=O)[C@H]3O[C@@H](n4cnc5c(N)ncnc54)[C@H](O)[C@@H]3O)no2)c1 | -1 | x | x | -2 | -1 | 6288
Oc1sc(C=Nc2ccccc2)c2ccccc12 | -4 | 140* | -9 | 0 | -2 | 3857
O=C1NC[C@H](c2ccccc2)OC(=O)[C@H](Cc2ccc(F)cc2)C/C=C\C[C@H]1CC(=O)N(CCO)Cc1ccccc1 | 2 | 3 | x | 1 | -7 | 3718
Cc1ccsc1C1C2=C(CC(C)(C)CC2=O)Nc2ncnn21 (configuration not stated) | -12 | 7 | 34 | 0 | -3 | 5800
CC(C)N(C)C1=CC(=O)C(N(C)C(C)C)=CC1=O | -6 | -25 | x | 0 | -14 | 3595
O=C(Cc1c(O)c2ccccc2[nH]c1=O)N(Cc1ccccc1)Cc1ccccc1 | -2 | -1 | 24 | 1 | -3 | 22649*
O=c1c2c3nc4ccccc4nc3n(/N=C/c3ccccn3)c2ncn1-c1ccccc1 | u | 3 | 32 | -7 | -2 | 3273
CCOC(=O)c1ccccc1NC(=O)c1ccc(Cl)c(S(=O)(=O)N2CCOCC2)c1 | 1 | -8 | x | u | -9 | 21650*
CCn1c(COc2ccc(=O)n(-c3ccccc3)n2)nnc1SCc1ccc(OC)cc1 | -2 | 5 | 23 | 0 | -7 | 9400
